# Source: PubChem BioAssay (several laboratories)
# Measles CPE = compounds protecting cells from measles virus cytopathic effect, primary screen, measles RdRp inhibitor project, single point, MLSMR library, absorbance | Measles virus-infected cells, CPE protection | 1.5% of 140,000 active | protection (pct of control), % at 4 µM | AID 841, 2007; in the data active = protection mostly above about 24%, no sharp cut-off; inactive = mostly below about 26%
# CYP2C19 inh = blockers of cytochrome P450 2C19 activity – biochemical, luminescence, ADME assay, primary screen. P33261. CYP2C19 Supersomes, luciferin-H EGE luminescence, 30 min. inhibition, % at 5 µM. 21% of 96,000 active;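 active = CYP2C19 inhibition above a set limit at 5 µM in the primary screen, cut at about 50% in these data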;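 also: plate controls were negative control wells for no effect and 2.5 mM tranylcypromine positive control for full effect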
# CYP2C9 inhib = blockers of cytochrome P450 2C9 activity – biochemical, luminescence, ADME assay, primary screen. CYP2C9 Supersomes, luciferin-H conversion. inhibition, % at 5 µM. 20% of 96,000 active. AID 777, 2007;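 active = blocking of liver enzyme CYP2C9 beyond about 50% at 5 µM, limit read from the data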
# Target sequence (P11712 whole entry, looked up): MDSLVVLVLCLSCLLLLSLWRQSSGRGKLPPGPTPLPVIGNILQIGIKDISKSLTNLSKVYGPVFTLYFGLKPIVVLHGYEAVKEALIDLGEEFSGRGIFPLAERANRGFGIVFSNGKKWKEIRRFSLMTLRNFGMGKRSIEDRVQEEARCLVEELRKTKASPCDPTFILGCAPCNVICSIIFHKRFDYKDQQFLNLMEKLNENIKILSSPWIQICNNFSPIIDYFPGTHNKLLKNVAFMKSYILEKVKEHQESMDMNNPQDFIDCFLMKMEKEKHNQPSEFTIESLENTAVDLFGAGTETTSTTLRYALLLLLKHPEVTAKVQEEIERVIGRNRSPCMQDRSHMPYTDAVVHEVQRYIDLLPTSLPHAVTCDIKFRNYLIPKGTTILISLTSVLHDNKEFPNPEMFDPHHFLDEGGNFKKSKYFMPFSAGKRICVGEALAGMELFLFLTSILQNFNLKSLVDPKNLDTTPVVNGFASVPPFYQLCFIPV
# CYP2C9 activ = human CYP2C9 activators, primary screen, biochemical, luminescence | Cytochrome P450 2C9 (Homo sapiens), P11712 | recombinant CYP2C9, luciferin-H conversion; hits give high values; factor 1 = untreated enzyme, 0 = blocked | activation factor at 5 µM | 1.4% of 96,000 active;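 active = activation factor of 2 or more for CYP2C9 at a 5 µM dose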;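 also: 0 = sulfaphenazole-blocked wells and 1 = vehicle-only wells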
# CYP2C19 activ = human CYP2C19 activators, primary screen, biochemical, luminescence | activation factor at 5 µM | recombinant CYP2C19, luciferin-H EGE luminescence; hits give high values; 0 = fully inhibited enzyme, 1 = untreated enzyme | 96,000 tested, under 10 active | Cytochrome P450 2C19 (Homo sapiens), P33261;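 active = activation factor of at least 2 at 5 µM in the primary screen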;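 also: 0 = wells with 2.5 mM tranylcypromine and 1 = vehicle-only wells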
# Starred values were filed as active, the others as inactive; . = no result given. This is a sample that favours compounds with a hit; in the whole collection about 22% have one here.
SMILES,Measles CPE,CYP2C19 inh,CYP2C9 inhib,CYP2C9 activ,CYP2C19 activ
CCOC(=O)N1CCN(C(=O)CCc2ccc(S(=O)(=O)NCCc3ccccc3)cc2)CC1,16.9,82.3*,77.7*,0.2,0.2
Cc1cc(C)c(C)c(S(=O)(=O)Nc2ccccc2C(=O)NCCCn2ccnc2)c1C,16.8,98.6*,98.2*,0,0
Cc1c(NC(=O)COC(=O)C(c2ccc(Cl)cc2)C(C)C)c(=O)n(-c2ccccc2)n1C (configuration not stated),4.0,31.2,57.7*,0.4,0.7
Cc1ccc(C)c(C(=O)CSc2n[nH]c(-c3ccncc3)n2)c1,14.8,98.3*,99.4*,0,0
O=C(CSc1nnc(-c2ccccc2Cl)n1Cc1ccco1)Nc1ccc2c(c1)OCCO2,6.2,89.8*,93.4*,0.1,0.1
CN(Cc1ccccc1)S(=O)(=O)c1ccc(NS(=O)(=O)Cc2ccccc2)cc1,28.6,93.6*,94.3*,0.1,0.1
COC(=O)c1c(CSc2cccc(C)c2)noc1C(=O)NCc1ccco1,8.0,81.6*,77.8*,0.2,0.2
O=C(NCCO)c1cccc2c1C(=O)c1ccccc1-2,4.3,.,.,.,.
CSc1nc2ccc(NC(=O)C3CC(=O)N(Cc4ccco4)C3)cc2s1 (configuration not stated),2.4,0.6,37.3,0.6,1
O=C(Cn1c(CC(=O)N2CCCC2)nc2ccccc21)NCc1ccccc1,2.7,1.4,9.0,0.9,1
COc1ccc(-c2nnc3sc(COc4ccccc4)nn23)cc1,3.3,35.6,26.5,0.7,0.6
O=C(COC(=O)CCN1C(=O)c2ccccc2C1=O)Nc1ccc(S(=O)(=O)N2CCCC2)cc1,2.0,54.4*,96.1*,0,0.5
O=C(CCS(=O)(=O)c1cccs1)NC1CCCCCC1,5.2,11.9,-0.7,1,0.9
CC(=O)N1N=C(c2ccc(C)cc2)OC1c1ccc(C)cc1 (configuration not stated),22.5,18.9,20.5,0.8,0.8
COc1ccc(/C=C/C(=O)Nc2cccc(N3CCOCC3)c2)cc1OC,3.9,.,.,.,.
COc1cc(NC(=O)c2cc3nc(-c4ccccc4)cc(-c4ccccc4)n3n2)cc(OC)c1OC,3.0,33.0,64.5*,0.4,0.7
CCc1c(C)[nH]n(-c2nc(-c3cccc([N+](=O)[O-])c3)cs2)c1=O,5.7,.,.,.,.
CN1CCN(C(=O)c2ccc(N(Cc3ccccc3Cl)S(C)(=O)=O)cc2)CC1,18.9,11.5,22.2,0.8,0.9
Nc1nc2n(n1)C(c1ccc(Cl)cc1)CC(c1ccc(F)cc1)N2 (configuration not stated),6.5,22.3,7.2,0.9,0.8
O=C(NNC(=O)c1cccs1)c1ccc(Cl)c([N+](=O)[O-])c1,7.7,.,.,.,.
CCN1CCN(c2nc(N)c([N+](=O)[O-])c(Nc3cccc(C)c3)n2)CC1,8.1,.,.,.,.
COc1cccc2c1OC[C@@H](CO)[C@H]2N(C)C(=O)Nc1ccc(Cl)cc1,2.0,14.4,19.5,0.8,0.9
Cc1ccc(S(=O)(=O)N(CC(=O)NC2CCCC2)c2cccc(C)c2)cc1,19.0,.,.,.,.
O=C(C1=C(c2ccccc2)C(=O)c2ccccc2C1=O)c1ccccc1,5.6,.,.,.,.
CCCS(=O)(=O)N1CCCC(C(=O)NCCN(CC)c2ccccc2)C1 (configuration not stated),10.9,8.6,-43.1,1.4,0.9
SMILES,Measles CPE,CYP2C19 inh,CYP2C9 inhib,CYP2C9 activ,CYP2C19 activ
CC(C)NS(=O)(=O)c1ccc(N2C(=O)c3ccccc3C2=O)cc1,18.4,10.1,13.2,0.9,0.9
O=C(CCN1C(=O)c2ccccc2C1=O)NCc1ccco1,7.9,-14.9,-7.0,1.1,1.1
CC(C)(C)c1cc(C(C)(C)C)cc(S(=O)(=O)CCc2ccccn2)c1,1.4,17.3,21.7,0.8,0.8
Nc1c(S(=O)(=O)c2ccccc2)c2nc3ccccc3nc2n1CCN1CCOCC1,4.7,.,.,.,.
COC(=O)c1cn(C(=O)OC)c2ccccc12,49.1*,45.3,-8.6,1.1,0.5
Cc1ccc(NC(=O)CCC(=O)c2ccc(F)cc2)cc1Cl,2.2,3.1,3.4,1,1
Cn1c(COc2ccccc2)nnc1SCC(=O)Nc1ccc2c(c1)OCO2,0.7,37.2,36.3,0.6,0.6
COc1ccc(-n2c(C)cc(/C=C(\C#N)C(=O)NCc3ccco3)c2C)cc1,19.3,.,.,.,.
COc1ccc(Nc2ccc(S(=O)(=O)N3CCCCCC3)cc2[N+](=O)[O-])cc1,21.6,.,.,.,.
O=C(Nc1nnc(-c2ccccc2Cl)o1)c1cccnc1,11.3,-0.1,82.1*,0.2,1
O=C(NCc1ccc(F)cc1)C1CCN(S(=O)(=O)N2CCC3(CC2)OCCO3)CC1,17.4,1.7,24.7,0.8,1
Cc1ccc(N(Cc2cc(=O)[nH]c3ccccc23)C(=O)c2ccco2)cc1,3.4,-0.1,30.3,0.7,1
CC(C)(C)n1nc2c(c1NC(=O)Cc1ccc(F)cc1)CSC2,1.4,64.1*,67.9*,0.3,0.4
CCCCCn1c(N)c(-c2nc3ccccc3s2)c2c([N+](=O)[O-])nn(C)c(=O)c21,9.3,9.2,69.9*,0.3,0.9
CCC(Sc1nnc2c3ccccc3n(CC)c2n1)C(=O)Nc1sc2c(c1C#N)CCCC2 (configuration not stated),3.5,37.6,51.9*,0.5,0.6
Cc1ccc(NCCC(=O)c2cccs2)cc1Cl,12.8,-1.8,-2.6,1,1
CC1CCCN(S(=O)(=O)c2ccc(C(=O)Nc3nnc(-c4ccccc4Cl)o3)cc2)C1 (configuration not stated),2.1,-4.9,9.4,0.9,1
CCOc1ccc(CCNC(=O)C2CCN(c3nn4c(=O)cc(C)nc4s3)CC2)cc1OCC,9.5,54.2*,57.0*,0.4,0.5
COc1ccc(/C(=N\O)c2ncc(C(F)(F)F)cc2Cl)cc1,19.5,79.1*,13.9,0.9,0.2
COCCn1c(C)cc(C(=O)CSc2n[nH]c(N)n2)c1C,3.5,7.5,-85.7,1.9,0.9
CCC1CCc2c(sc(NC(=O)C3CC=CCC3C(=O)O)c2C#N)C1 (configuration not stated),8.6,.,.,.,.
O=C1CCc2cc(S(=O)(=O)N3CCCC3C(=O)N3CCN(c4ccccc4)CC3)ccc2N1 (configuration not stated),17.0,-7.1,58.7*,0.4,1.1
O=C(COc1ccc(S(=O)(=O)NCc2ccccc2)cc1Cl)NCC1CCCO1 (configuration not stated),28.0,-1.1,78.5*,0.2,1
